HCV inh: qHTS Assay for Inhibitors of Hepatitis C Virus (HCV) | Huh7.5.1 HCVcc-Cre infection, luciferase reporter, 44 h | Potency, µM (highest dose often 41.8 µM), for inactives: at the highest dose activity change, negative = inhibition, hits mostly inhibitors | 340,000 tested, 3.4% active | AID 651820, 2012; active = well fitted inhibition curve with a large enough effect; inconclusive = small, poorly fitted or top-dose-only effect, or another doubt; inactive = no such curve, though single readings can be large or run the other way; note: potency is the fitted concentration of half-maximal effect
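Infectious HCVcc-Cre (~0.5 moi) was added to cells just after compound, with cells seeded 4 h earlier at 1,000 per well. Luciferase activity after 44 h culture reported infection; substrate was incubated 15 min at room temperature before reading.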
FMDV inh: High Throughput Screening for Foot and Mouth Disease Virus Antivirals | FMDV antiviral cell-based qHTS | Potency, µM (series often up to 57.9 µM), for the others: at the top dose activity change, negative = inhibition, most hits filed as inhibitors | 410,000 tested, 1.2% active; calls by dose curve; tested in HEK293T cells; note: read-out not given here; potency is the fitted concentration of half-maximal effect; nearly all actives have a fitted effect of over 45% in size
Marburg entry inh: qHTS for inhibitors of binding or entry into cells for Marburg Virus; Potency, µM (doses to about 37.8 µM), inactives show at the top dose activity change, negative = inhibition, hits mostly inhibitors; Marburg virus pseudotyped entry inhibition, cell reporter; 300,000 tested, 1.8% active; calls by dose curve; tested in HEK293 cells; note: potency is the fitted concentration of half-maximal effect
HCMV antiviral: qHTS Assay for inhibitors of the human cytomegalovirus (HCMV) | HFF cells, HCMV-luciferase reporter, 72 h; hits give low values | activity change, negative = inhibition, % at 57.5 µM | 410,000 tested, 4.5% active; in the data active = activity change below about -60%; inconclusive = no clear call, values can overlap the other calls; inactive = above about -39%
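Cell-based, HFFs, 1000 cells/well, 16 h 37C; cpds in DMSO + HCMV-luc, MOI 1 PFU/cell; 72 h 37C; OneGlo luminescence after 5 min RT; norm. to buffer vs Salinomycin 10uM.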
Lassa entry inh: qHTS for Inhibitors of binding or entry into cells for Lassa Virus. Lassa virus pseudotype entry inhibition, cell reporter. Potency, µM (doses to about 37.9 µM), for the others: at the top dose activity change, negative = inhibition, actives largely listed as inhibitors. 300,000 tested, 1.2% active; calls by dose curve; tested in HEK293 cells; note: potency is the fitted concentration of half-maximal effect; nearly all actives have a fitted effect of over 50% in size
* hit, by the source's call; ? = inconclusive; . = no result shown; ! = a repeat was not active; [ ] = remark or other dose. In the library only some 7.9% were active in any assay of this set; here they are far more common. % is set by controls: 0 for no effect and ±100 for the full control effect.

SMILES	HCV inh	FMDV inh	Marburg entry inh	HCMV antiviral	Lassa entry inh
CNS(=O)(=O)c1cccc(C(=O)OCC(=O)Nc2ccc3ccccc3c2)c1	-4%	1%	5%[46.1 µM]	36	-1%[46.1 µM]
Cn1c(=O)c2c(nc(NCCc3ccccc3)n2Cc2ccc(Cl)cc2)n(C)c1=O	.	?	11%[46.1 µM]	-82*	1%[46.1 µM]
CCOC(=O)CSc1nc2cc(C(=O)N3CCC(C(N)=O)CC3)ccc2c(=O)n1C1CCCCC1	10%	73%	?	?	-29%
Cc1ccc(S(=O)(=O)C(NC(=O)c2ccccc2)=C(Cl)Cl)cc1	?	13µM*	?	-74*	?
Cc1sc2nc(C3CC3)nc(SCC(=O)NCc3ccco3)c2c1C	2%	.	2%	7	-21%
CCOC(=O)c1cc(C#N)c(N2CCNCC2)nc1C(F)(F)F	?	-2%	13%[46.1 µM]	-24	13%[46.1 µM]
Cc1ccc(NC(=O)CCS(=O)(=O)c2cc(Br)cc3c2N(C(=O)C2CC2)CC3)cc1	.	-12%	1%[46.1 µM]	8	-2%[46.1 µM]
O=C(/C=C/c1ccc(Cl)cc1)NC1CCS(=O)(=O)C1 (centres undefined)	4%	2%	26%[46.1 µM]	?	1%
COc1ccc(C2=NN(CN3C(=O)C(=O)c4ccccc43)C(c3ccc(Br)cc3)C2)cc1 (centres undefined)	10µM*	.	?	-20	-24%
CC(C)(C)NC(=O)N1CCN(c2nc3ccc(Cl)cc3s2)CC1	13µM*	-6%	?	.	13%[46.1 µM]
COc1ccc(N2CCN(C(=O)CSc3n[nH]c(-c4ccccc4Cl)n3)CC2)cc1	.	-14%	.	-9	23%[46.1 µM]
O=C(NCc1cccs1)C(=O)NCC(c1ccco1)N1CCN(c2ccc(F)cc2)CC1 (centres undefined)	22µM*	?	?	-32	?
C#CC[N+](CC)(CC)CC#Cc1ccccc1	-14%	-16%	9%	20	2%
O=C(Nc1ccc2oc(-c3cccc(Cl)c3Cl)nc2c1)c1cccc(Br)c1	.	-5%	.	-74*	-8%[46.1 µM]
CCC1(c2ccc(Cl)cc2)NC(=O)N(CC(=O)NC2CCCC(C)C2C)C1=O (centres undefined)	-7%	-14%	?	13	-23%
CC(=O)Nc1cccc(S(=O)(=O)N2CCCCCC2)c1	-1%	9%	-28%[46.1 µM]	-100*	-5%
COc1ccc(CC(=O)O/N=C(\N)Cc2ccc(OC)cc2)cc1	6%	-20%	11%	5	-19%
CN(Cc1ccc(Cl)cc1Cl)C(=O)c1cccc(S(=O)(=O)N2CCN(c3ccccc3)CC2)c1	13µM*	?	?	?	?
S=C(NCc1cccs1)Nc1cccc(Cl)c1Cl	-22%	47%	0%	-79*	?
Cn1nnnc1Sc1ncnc2scc(-c3ccccc3Cl)c12	.	-10%	.	-73*	.
CC(C)Nc1nc(-c2ccccc2)nc(-n2ccnc2)n1	2.8µM*	-3%	?	-20	0%
Cc1cccc(-n2nc(C(=O)c3ccco3)cc(-c3nc4ccccc4[nH]3)c2=N)c1	?	-29%	-7%	-22	-3%
Cc1cccn2c(=O)c3cc(C(=O)NC4CCCC4)sc3nc12	?	23%	.	13	.
CC(=O)NC(c1cccs1)c1cc(F)c2cccnc2c1O (centres undefined)	.	-22%	.	-100*	.
CCC(C)Nc1ccc(NC(C)CC)cc1 (centres undefined)	22µM*	?	.	.	.
SMILES	HCV inh	FMDV inh	Marburg entry inh	HCMV antiviral	Lassa entry inh
COC(=O)C1CN(C#N)N(c2ccc(Cl)cc2)C12c1ccccc1-c1ccccc12 (centres undefined)	4µM*	3.5µM*	?	.	11µM*
CC1C(=O)N(Cc2ccc(F)cc2)c2ccccc2N1C(=O)c1c(F)cccc1F (centres undefined)	?	22µM*	.	-73*	.
CC1CC(O)(Cc2ccccc2)C(C)CN1C (centres undefined)	-5%	-19%	-5%	-11	9%
CN(C)CCNC(=O)Cc1ccc(NC(=O)N2CCCCc3ccccc32)cc1	.	-22%	.	7	-4%[46.1 µM]
O=C1NC(=Nc2cccc(O)c2)S/C1=C\c1cccc([N+](=O)[O-])c1	36%	7%	16%	-69*	21%
CCOc1ccccc1N(CC(=O)NCCSCc1ccco1)S(=O)(=O)c1ccccc1	13µM*	-9%	?	-15	?
Cc1oc2c(c1C(=O)N1CCC(C)CC1)C(=O)c1ccccc1C2=O	?	?	?	?	-26%
CC(C)CCNC(=S)Nc1ccc([N+](=O)[O-])cc1	?	12%	?	-98*	?
Cc1c(Cl)ccc2c(C(=O)NCCN3CCCCC3)cc(-c3ccccn3)nc12	5.6µM*	-27%	?	-28	3%
CN1OC(C)(CC(=O)N2CCc3ccccc3C2)N=C1c1ccco1 (centres undefined)	.	.	.	-11	.
Nc1nc(N)c2nc(CNc3ccc(C(=O)NC(CCC(=O)O)C(=O)O)cc3)cnc2n1 (centres undefined)	-14%	.	0.022µM*!	.	?
C#CCn1c(C)cc(C)c(S(=O)(=O)c2ccccc2)c1=O	4%	58%	5%[46.1 µM]	69	10%
CN(C)S(=O)(=O)Oc1cccc(C(=O)Nc2ccc(Cl)cc2)c1	10µM*	-29%	?	-29	15µM*
CCOC(=O)c1c(NC(=O)c2cc3n(n2)C(C(F)(F)F)CC(c2cccs2)N3)sc(C)c1C (centres undefined)	-22%	0%	9%	?	-19%
CCc1ccc(N/C(SCc2ccccc2C)=C(/C#N)C(=O)NCc2ccco2)cc1	?	-10%	?	-20	8.2µM*
Cc1cccc(NC(=O)COC(=O)c2ccccn2)c1	8%	2%	10%[46.1 µM]	18	-1%[46.1 µM]
CN(C)CC1CC/C(=C\c2ccc(O)cc2)C1=O (centres undefined)	?	?	?	-76*	11µM*
Cc1ccc(Nc2c3c(nc4nncn24)CCC3)c(C)c1	.	-19%	-15%[46.1 µM]	-28	0%[46.1 µM]
O=S(=O)(NC1CCN(S(=O)(=O)c2c(F)cccc2F)C1)c1ccc2c(c1)OCCO2 (centres undefined)	.	15%	.	-78*	.
COc1cccc(-c2nnc(SCC3CNC(=O)O3)n2-c2ccc(Cl)cc2)c1 (centres undefined)	-3%	-29%	15%	-101*	-4%
NNC(=O)c1ccc(COc2ccccc2)cc1	-4%	21%	.	-25	.
Cn1nc(CC(=O)Nc2cccc3ncccc23)c2ccccc2c1=O	?	?	?	-67*	?
